This passage reports potency estimated from few doses results from publication PMC11062922 (Nature Chemical Biology, 2023).

Where two headings read alike, the source gives them in different places.

What all share (parameters): species or system human, MV4-11 + K-562 + COLO205 + SK-N-BE2 + OVCAR-8
Assay [1] deals with MAPK10. Particulars: read-out: apparent Kd, n = 1.
Assay [2] relates to MAPK11. Particulars: read-out: apparent Kd, n = 1.
The subject of assay [3] is MAPK14. Particulars: read-out: apparent Kd, compound concentrations: 100 nM and 1000 nM (sheet 'Samples'), n = 1.
For assay [4], the system named is MAPK8. To be noted: read-out: apparent Kd, n = 1.
For assay [5], the system named is MAPK9. Particulars: read-out: apparent Kd, n = 1.
Assay [6] deals with MAPKAPK2. To be noted: read-out: apparent Kd, n = 1.
Assay [7] relates to PIP4K2C. To be noted: read-out: apparent Kd, n = 1.
Assay [8] has as its system JAK2. Particulars: read-out: apparent Kd; compound concentrations: 100 nM and 1000 nM (sheet 'Samples'), CATDS: 0.37091451707305101; n = 1.
Assay [9] has as its system PIK3CA. To be noted: read-out: apparent Kd; compound concentrations: 100 nM and 1000 nM (sheet 'Samples'), CATDS: 0.76689409603513903; n = 1.
Assay [10] deals with MARK4. To be noted: read-out: apparent Kd; compound concentrations: 100 nM and 1000 nM (sheet 'Samples'), CATDS: 0.22058260458437301; n = 1.
Assay [11] has as its system PIK3CB. Particulars: read-out: apparent Kd; compound concentrations: 100 nM and 1000 nM (sheet 'Samples'), CATDS: 0.29379902166128602; n = 1.
Assay [12] deals with RIOK2. To be noted: read-out: apparent Kd, n = 1.
Assay [13] has as its system STK26. To be noted: read-out: apparent Kd; compound concentrations: 100 nM and 1000 nM (sheet 'Samples'), CATDS: 0.44700655759470098; n = 1.
For assay [14], the system named is NLK. To be noted: read-out: apparent Kd; compound concentrations: 100 nM and 1000 nM (sheet 'Samples'), CATDS: 0.137200771005723; n = 1.
In assay [15] the test system is LIMK1. Particulars: read-out: apparent Kd; compound concentrations: 100 nM and 1000 nM (sheet 'Samples'), CATDS: 0.71485033586555802; n = 1.
Assay [16] relates to LIMK2. Particulars: read-out: apparent Kd; compound concentrations: 100 nM and 1000 nM (sheet 'Samples'), CATDS: 0.38445187661018698; n = 1.
In assay [17] the test system is MAP2K1. To be noted: read-out: apparent Kd; compound concentrations:100 nM and 1000 nM (sheet 'Samples'); n = 1.
Assay [18] concerns PIK3C2A. Particulars: read-out: apparent Kd; compound concentrations:100 nM and 1000 nM (sheet 'Samples'); n = 1.
Assay [19] deals with PIK3C3. Particulars: read-out: apparent Kd; compound concentrations:100 nM and 1000 nM (sheet 'Samples'); n = 1.
The test system of assay [20] is PIM2. To be noted: read-out: apparent Kd; compound concentrations:100 nM and 1000 nM (sheet 'Samples'); n = 1.
Assay [21] deals with MAP3K1. To be noted: read-out: apparent Kd, n = 1.
The subject of assay [22] is MAP4K5. To be noted: read-out: apparent Kd; compound concentrations: 100 nM and 1000 nM (sheet 'Samples'), CATDS: 0.32149724662749601; n = 1.
Assay [23] deals with PLK1. To be noted: read-out: apparent Kd; compound concentrations: 100 nM and 1000 nM (sheet 'Samples'), CATDS: 0.55429480894525696; n = 1.
The subject of assay [24] is SLK. Particulars: read-out: apparent Kd; compound concentrations: 100 nM and 1000 nM (sheet 'Samples'), CATDS: 0.14112272983739199; n = 1.
Assay [25] deals with STK10. Particulars: read-out: apparent Kd; compound concentrations: 100 nM and 1000 nM (sheet 'Samples'), CATDS: 0.168955384509856; n = 1.
The subject of assay [26] is NUAK2. Particulars: read-out: apparent Kd; compound concentrations:100 nM and 1000 nM (sheet 'Samples'); n = 1.
For assay [27], the system named is PAICS. Particulars: read-out: apparent Kd; compound concentrations:100 nM and 1000 nM (sheet 'Samples'); n = 1.
The test system of assay [28] is PIK3CG. Particulars: read-out: apparent Kd; compound concentrations:100 nM and 1000 nM (sheet 'Samples'); n = 1.
Where [29] appears, read: compound concentrations:100 nM and 1000 nM (sheet 'Samples').
Setting [30] is: compound concentrations: 100 nM and 1000 nM (sheet 'Samples'), CATDS: 1.

Regarding `O=c1[nH]c2nc(NC3CCOCC3)ncc2cc1Oc1ccc(F)cc1F` [RO3310867-000], the potency estimated from few doses in assay [1] (setting [29]) is 150 nM; in assay [2] (setting [29]), 655 nM; in [3] (CATDS: 0.37744016768512201), 9.96 nM; in assay [4] (setting [29]), 554 nM; in assay [5] (setting [29]), 98.4 nM; in assay [6] (setting [29]) it was 5.98 nM. Moreover, in assay [7] (setting [29]), the potency estimated from few doses was 781 nM.
Regarding `Nc1c(C(=O)c2cccc(C#CCO)c2)cnn1-c1ccc(F)cc1` [RO1153836-000], the potency estimated from few doses in assay [2] (setting [30]) is 591 nM.
Turning to `NC(=O)c1sc(-n2cnc3cc(C(F)(F)F)ccc32)cc1OCc1ccccc1Br` [GW853609X], the potency estimated from few doses in assay [8] is 1140 nM; in assay [9], 204 nM.
On to `COC(=O)Nc1nc2ccc(Sc3ccc(NC(=O)Nc4cc(C(F)(F)F)ccc4F)cc3)cc2[nH]1.O=S(=O)(O)O` [GW607049C], for which the potency estimated from few doses in [1] (compound concentrations: 100 nM and 1000 nM (sheet 'Samples'), CATDS: 0.243888047714692) was 1550 nM; in assay [10], 1930 nM; in [11], 1090 nM; in assay [12] (compound concentrations: 100 nM and 1000 nM (sheet 'Samples'), CATDS: 0.25235817930049498) it was 1440 nM.
For the compound `COCCNC(=O)c1ccc(-c2cc(C(=O)NC3CC3)cc(F)c2C)cc1` [GW868318X], the results for the potency estimated from few doses in assay [2] (setting [29]), in assay [3] (CATDS: 0.55857087808569805) and in [6] (setting [29]) were 108 nM, 22.7 nM and 79.6 nM, respectively.
Regarding `CN1CCN(CC#Cc2cccc(C(=O)c3cnn(-c4ccc(F)cc4)c3N)c2)CC1.Cl` [RO1154309-001], the potency estimated from few doses was 811 nM in [2] (compound concentrations: 100 nM and 1000 nM (sheet 'Samples'), CATDS: 0.56724832291410499); 1310 nM in assay [13].
With `CC(C)(O)Cn1c(=O)c(Oc2ccc(F)cc2F)cc2cnc(NC3CCOCC3)nc21` [RO5036558-000], the potency estimated from few doses in [1] (compound concentrations: 100 nM and 1000 nM (sheet 'Samples'), CATDS: 0.17874550909650799) was 71.4 nM; in assay [2] (compound concentrations: 100 nM and 1000 nM (sheet 'Samples'), CATDS: 7.7724815915961296E-2), 1370 nM; in assay [3] (CATDS: 0.32550592526208599), 24.8 nM; in assay [4] (compound concentrations: 100 nM and 1000 nM (sheet 'Samples'), CATDS: 9.0808472598726403E-2) it was 578 nM; in assay [5] (compound concentrations: 100 nM and 1000 nM (sheet 'Samples'), CATDS: 0.14012416738293099), 127 nM; in assay [6] (compound concentrations: 100 nM and 1000 nM (sheet 'Samples'), CATDS: 0.240899887861172), 40.4 nM. In addition, the potency estimated from few doses in assay [14] was 134 nM; in assay [7] (compound concentrations: 100 nM and 1000 nM (sheet 'Samples'), CATDS: 7.7645763885448402E-2) it was 1380 nM.
With `CCCCN(Cc1ccccc1)C(=O)c1ccc(S(=O)(=O)Nc2ccccc2)cc1` [TH257], the figures for the potency estimated from few doses in [15] and in [16] were 578 nM and 2320 nM, respectively.
For `Nc1c(C(=O)c2cccc(OCCN3CCOCC3)c2)cnn1-c1ccc(F)cc1` [RO5301104-000], in assay [2] (setting [30]), the potency estimated from few doses is 701 nM.
As for `O=C1NC(=O)C(c2ccc(Cl)cc2)=C1Nc1cccc(Cl)c1` [SB-317651], the potency estimated from few doses in [17] is 1860 nM; in assay [18], 2450 nM; in [19], 1570 nM; in assay [20], 1320 nM; in [12] (setting [29]) it was 1500 nM.
For `COc1cc2ncn(-c3cc(OCc4ccccc4Cl)c(C(N)=O)s3)c2cc1OC` [GW852849X], the potency estimated from few doses in [21] (compound concentrations: 100 nM and 1000 nM (sheet 'Samples'), CATDS: 0.14122884829610699) is 1950 nM; in assay [22] it was 184 nM; in assay [23], 68.2 nM; in assay [24] it was 1960 nM; in assay [25], 1000 nM.
As for `C[C@@H](Oc1cc(-n2cnc3ccc(OC4CCN(C)CC4)cc32)sc1C(N)=O)c1ccccc1Cl` [GSK579289A], the potency estimated from few doses in [21] (setting [29]) was 1340 nM; in [26], 601 nM; in [27], 1760 nM; in [28], 1030 nM.
As for `Nc1c(C(=O)c2cccc(OC[C@H](O)CO)c2)cnn1-c1ccc(F)cc1` [RO3201196-000], the potency estimated from few doses in assay [2] (setting [30]) was 697 nM.
